Assay results from PubChem BioAssay (NCATS).
Values joined by “and” are separate entries in the source; they are usually repeats but may differ in a detail not shown here. Identical values can stand only once. Records with an inconclusive call do not appear. A number with no mark means an inactive call. The call rests on the fitted dose curve; in most records, active means well fitted cell-killing curve with a large enough effect in the repeat runs; inconclusive means weak or mixed curves; inactive means flat fitted curve, though single readings scatter.

assay: qHTS assay for small molecule agonists of the antioxidant response element (ARE) signaling pathway measured by Nrf2-dependant transcriptional activity - cell viability counter screen (AID 720653); details: ARE-bla HepG2 viability, CellTiter-Glo ATP luminescence, 16 h; hits give low values
Excerpt: National Center for Advancing Translational Sciences [NCATS] NIH Chemical Genomics Center [NCGC] U.S. Environmental Protection Agency [EPA] National Institutes of Environmental Health Sciences [NIEHS] National Toxicology Program [NTP] Assay Overview: Oxidative stress has been implicated in the pathogenesis of a variety of diseases ranging from cancer to neurodegeneration. The antioxidant response element (ARE) signaling pathway plays an important role in the amelioration of oxidative stress. The CellSensor ARE-bla HepG2 cell line (Invitrogen) can be used for analyzing the Nrf2/antioxidant response signaling pathway. Nrf2 (NF-E2-related factor 2) and Nrf1 are transcription factors that bind to AREs and activate these genes. The CellSensor ARE-bla HepG2 cell line contains a beta-lactamase reporter gene under control of the Antioxidant Response Element (ARE) stably integrated into HepG2 cells. The activation of the report gene under culture conditions can be detected by fluorescence intensity. The cytotoxicity of the compounds against the ARE-bla HepG2 cell line was quantified by measuring the intracellular ATP content.
Assay Protocol Summary: ARE-bla HepG2 cells were dispensed at 2,000 cells/5 ul/well in 1536-well black wall/clear bottom plates using a Multidrop Combi (ThermoFisher Scientific, Waltham, MA) dispenser. After the assay plates were incubated at 37C/5% CO2 for 5 hrs, 23 nL of compounds dissolved in DMSO, positive controls or DMSO only was transferred to the assay plate by a pintool work station (Kalypsys, San Diego, CA). The plates were incubated at 37C/5% CO2 for 16 hrs. After 1 uL of LiveBLAzer B/G FRET substrate was added using a Flying Reagent Dispenser (FRD) (Aurora Discovery, San Diego, CA), the assay plates were incubated at room temperature for 2 hrs. The fluorescence intensity was measured by an Envision (PerkinElmer, Shelton, CT) plate reader. Cell viability using CellTiter Glo viability assay (Promega, Madison, WI) was also measured by adding 4 ul/well of CellTiter-Glo reagent into the same assay plate using a FRD. After 30 min incubation at room temperature, the luminescence intensity in the plates was measured using a ViewLux (PerkinElmer) plate reader.
On the % scale 0 is the no-effect control and ±100 the full control effect.

Row | Structure (SMILES) | max response
1 | Cc1ccc(N(C)C)cc1 | -14.6%
2 | CC(C)(O)C(=O)O | 1.81%
3 | CC/C(C)=N/O | -8.91%
4 | O=[N+]([O-])c1cc(C(F)(F)F)ccc1Cl | -6.2%
5 | CCOCCOCC | 5.13%
6 | CCCCC=O | -1.82%
7 | Cc1cc(C)cc(N)c1 | -5.34%
8 | Nc1ccc(Cl)cc1[N+](=O)[O-] | 0.225%
9 | COC(=O)CS | -0.555%
10 | CCN(C(=O)N(CC)c1ccccc1)c1ccccc1 | -10.4%
11 | Cc1ccc(C)c(N)c1 | 0.0142%
12 | OC(CCl)CCl | 16.1%
13 | Nc1cccc(N)c1 | -7.64%
14 | FC(F)(F)c1cccc(Cl)c1 | -9.33%
15 | O=C(O)c1cccc(Cl)c1Cl | 3.31%
16 | Nc1cccc(C(F)(F)F)c1 | 1.34% and -3.53%
17 | Cc1ccc(C)cc1 | -7.71%
18 | Cc1nc2ccc(Cl)cc2[nH]1 | -4.37%
19 | NS(=O)(=O)O | 3.57%
20 | CC(=O)CC(C)C | 4.78%

Row | Structure (SMILES) | max response
21 | CCOc1cc(OCC)c(C(C)=O)cc1OCC | 3.21%
22 | c1ccc(Nc2ccccc2)cc1 | -1.43% and -3.7%
23 | CC(=O)c1ccc([N+](=O)[O-])cc1 | 19%
24 | C=CCOC(=O)COCCC(C)C | 5.49%
25 | O=C(Cl)c1c(Cl)cccc1Cl | 10.8%
26 | c1ccsc1 | 9%
27 | COc1ccc(N)c(OC)c1 | 4.1%
28 | Nc1nc2ccccc2[nH]1 | -4.79%
29 | O=[N+]([O-])c1ccc(Cl)cc1Cl | -19.5%
30 | Nc1cc([N+](=O)[O-])ccc1C(=O)O | -7.64% and 3.66%
31 | NC(=O)c1ccccc1[N+](=O)[O-] | -0.414%
32 | CCCCCO | 3.66%
33 | CC(=O)c1ccccc1[N+](=O)[O-] | -1.99%
34 | Cc1cc(C)cc(O)c1 | -0.981%
35 | CNc1ccc([N+](=O)[O-])cc1 | 5.65%
36 | CSCCC=O | -0.733%
37 | CC(C=O)Cc1ccc(C(C)(C)C)cc1 (stereo not given) | -4.71% and -17.8%
38 | Cc1c(C(=O)O)cccc1[N+](=O)[O-] | 17.9%
39 | CCNc1cc(O)ccc1C | 9.97%
40 | Nc1ccccc1[N+](=O)[O-] | -18.4%
